# A selection: hits, their analogues and other compounds. The true share with any hit is near 3.8%.
# ATXN viability = reduces viability in counter-screen for ATXN expression inhibitors; 0.49% of 400,000 active; Potency, µM (doses to about 56.7 µM), actives largely listed as cytotoxic; AID 651635; S2 cells (HEK-293 line with an ATXN2-luciferase reporter) viability, CellTiter-Fluor protease fluorescence, 24 h; note: nearly all actives have a fitted effect of over 40% in size
# HT1080 IDH1KD tx = kills HT-1080 cells with IDH1 knockdown | HT-1080 IDH1 knockdown viability, ATP luminescence, 48 h | Potency, µM (top dose mostly 46.1 µM), without a hit: at the highest dose activity, negative = toxicity, actives largely listed as cytotoxic | 2% of 360,000 active | AID 686971;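 note: 0% = DMSO wells and -100% = cell-free medium wells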
#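 Using the IDH1-knockdown HT-1080 line run in the same batch and compound series as the NT line, viability after 48 h at 37 °C was determined by CellTiter-Glo luminescence and expressed as % activity.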
# ATXN2 expr inh = reduces ATXN2 reporter expression in HEK-293 cells. 0.72% of 360,000 active. HEK-293 ATXN2-luciferase reporter, luminescence, 24 h. Potency, µM (highest dose often 57 µM), inactives show top-dose activity change, negative = inhibition, usual class: inhibitors; note: % is set by controls: 0 for no effect and ±100 for the full control effect; nearly all actives have a fitted effect of over 55% in size
#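 ATXN2-luciferase reporter cells (luciferase flanked by upstream and downstream ATXN2 gene portions) were treated 24 h at 37 °C with compounds at up to 57 uM. SteadyGlo luminescence gave expression; GF-AFC fluorescence gave viability.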
# HepG2 tox = counter-screen for TGF-b inhibitors: cytotoxicity in HepG2 cells | HepG2 CAGA-GFP viability, ATP luminescence, 18 h | Potency, µM (highest dose often 46.1 µM), for the others: top-dose activity change, negative = cytotoxicity, actives largely listed as cytotoxic | 0.76% of 410,000 active
#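 CellTiter-Glo luminescence gave cytotoxicity after 18 hours at 37 degrees C. The cells were HepG2 CAGA-GFP in 1% FBS DMEM, stimulated with 500 pg/mL TGF-beta after compound addition. %Activity was normalised to no-cell wells (complete cell-killing) and DMSO (no toxicity), and curves were fitted and classified.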
# HT1080-NT tox = kills 2HG-producing HT-1080-NT fibrosarcoma cells; AID 686970; HT-1080-NT fibrosarcoma viability, CellTiter-Glo ATP luminescence, 48 h; Potency, µM (top dose mostly 46.1 µM), without a hit: at the highest dose activity, negative = less viability, usual class: cytotoxic; 1.6% of 360,000 active;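 note: NT is the 2HG producing partner of a matched IDH1 knockdown line; 0% = DMSO-treated cells and -100% = media-only wells without cells; nearly all actives have a fitted effect of over 55% in size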
#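 Fibrosarcoma NT cells, 750 per well in 5% FBS RPMI, were exposed to compound for 48 hours. Viability: CellTiter-Glo luminescence.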
# TGFb SMAD3 inh = inhibitors of TGF-b signaling; AID 588855; 1.2% of 410,000 active; HepG2 CAGA-GFP TGF-b/SMAD3 reporter, GFP fluorescence, 18 h; TGF-beta stimulated, 500 pg/mL final; Potency, µM (doses to about 46.1 µM), without a hit: at the highest dose activity, negative = inhibition, most hits filed as inhibitors; note: % is set by controls: 0 for no effect and ±100 for the full control effect; nearly all actives have a fitted effect of over 65% in size
#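 HEPG2 CAGA-GFP, 1000 cells/well; 2 h settle, 37 C; cpd via pin tool; TGF-b 500 pg/mL final; 18 h, 37 C; GFP imaging ex488/em500-530; %Activity normalised to -TGF-b and +DMSO controls; CRC fit, curve class.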
# The depositor's hits bear a star; i = inactive; u = inconclusive; x = no result given; ! = a repeat was not active. Calls come from the whole dose curve; as a rule, active = well fitted curve in the direction sought with a large enough effect; inconclusive = small, poorly fitted or top-dose-only effect, or another doubt; inactive = no such curve, though single readings can be large; an effect the other way counts as inactive or inconclusive. Potency is the fitted concentration of half-maximal effect.
SMILES,ATXN viability,HT1080 IDH1KD tx,ATXN2 expr inh,HepG2 tox,HT1080-NT tox,TGFb SMAD3 inh
Cn1c(-c2ccccc2)c(C(=O)CCl)c2ccccc21,7.52µM*,10.3µM*,u,-55.4%,14.6µM*,u
CC(=O)O[C@H]1CC[C@H]2[C@@H]3CCc4cc(O)ccc4[C@H]3CC[C@]12C,u,u,u,-49.7%,18.4µM*,u
CS(=O)(=O)c1ccc(-c2cnc(N)c(C(=O)Nc3ccccc3)n2)cc1,x,x,-11.7%,x,x,x
CC(C)(C)c1ccc(C(=O)NCCOc2ccccc2F)cc1,i,2.2%,12.6µM*,-4.2%,-4.7%,14.7%
N/C(=N\NS(=O)(=O)c1ccccc1C(F)(F)F)c1ccccn1,i,-1.0%,x,9.3%,5.6%,2.2%
O=C(C[N+]12CCCc3cccc(c31)CCC2)c1ccccc1,x,x,x,-34.8%,x,u
CC(NC(=O)COC(=O)c1ccco1)c1ccccc1 (stereo not drawn),i,-1.1%,1.6%,-9.3%,-4.3%,-3.5%
O=C(NCc1ccccc1)C(C1CC1)n1c(=O)c(-c2cc3ccccc3[nH]2)nc2ccccc21 (stereo not drawn),x,u,x,x,23.1µM*,x
Cc1nc(N/N=C/c2cccc(F)c2)cc(N2CCOCC2)n1,i,-1.4%,-5.6%,-18.1%,-0.8%,69.9%
CCOC(=O)C(C)Oc1cccc2c(=O)n(CC(=O)NCc3ccccc3)ccc12 (stereo not drawn),u,0.517µM*,1.4%,-58.8%,0.517µM*,u
Cc1ccc(NC(=O)Cn2c(C)cc(C)c(C#N)c2=O)cc1,x,x,x,-2.1%,x,u
CCCC1=Nc2cc(C(=O)N3CCC(C(=O)OCC)CC3)ccc2Sc2ccccc21,i,-11.9%,-0.2%,-9.0%,u,12.6µM*!
COc1ccc(-c2nc(CN3CCN(c4cc(C)nc(C)c4)CC3)c(C)o2)c2ccccc12,u,14.6µM*,11.2µM*,-92.2%,13µM*,u
Cc1cc(C(=O)NNc2c(Cl)cccc2Cl)no1,x,7.1%,x,9.0%,-2.9%,2.4%
O=[N+]([O-])c1ccc2c(c1)C=CC2,x,x,x,9.0%,x,-2.8%
CCN(CC)CCNCc1ccc(-c2ccc(Cl)cc2)o1,i,u,-23.0%,-31.7%,15.8µM*,-1.4%
Cc1c(C(=O)OC2CCCC2)[nH]c2c1C(=O)CC(c1ccco1)C2 (stereo not drawn),u,1.3µM*,-5.9%,-34.8%,0.517µM*,u
COC(=O)N/N=C/c1ccc(-c2ccc(C)c(Cl)c2)o1,i,22.5%,9.5%,8.6%,10.5%,0.4%
COC(=O)C(CC(=O)c1ccc(Br)cc1)n1ccnc1 (stereo not drawn),x,x,x,7.94µM*,x,4.47µM*
COc1cccc(/C=N/NC(=O)NC23CC4CC(CC(C4)C2)C3)c1O,u,18.4µM*,-37.5%,-29.9%,u,u
COc1ccc(OC)c(Nc2cc(-c3ccccc3)nc(N)n2)c1,u,1.46µM*,1.7%,-10.8%,1.46µM*,-2.9%
COc1ccccc1Cc1c(-c2ccc(OC)c(OC)c2)nc2ccc(Br)cn12,u,18.4µM*,u,-2.5%,u,u
COC(=O)[C@@H]1CCCN1Cc1ccc2c(c1)CN(Cc1ccccc1)CCO2,i,x,x,x,x,x
